# Only some compounds are listed: those with a hit (about 1.7% of all), similar ones and a draw of the others.
# MRP resist rev – MRP-mediated drug resistance reversal; H69AR cells + 2 uM doxorubicin, CellTiter-Glo, 72 h; differential viability (reversal), % at 10 µM; hit rate 0.04% among 85,000; AID 602;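 active = viability drop by adding the cancer drug above about 55%, with treated viability meeting a 40% cutoff, limit read from the data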;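 also: viability without doxorubicin minus viability with 2 µM doxorubicin for each compound; larger differential means the compound sensitizes cells more to doxorubicin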
# GALR2 blocker – blocks the human galanin receptor 2 | hit rate 0.39% among 140,000 | GALR2-expressing cells, antagonist mode | inhibition, % at 4 µM | O43603 | AID 828; in the data active = inhibition above about 27%;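 also: cells stimulated with galanin 1-16 at roughly its EC80; 0% = agonist challenge control and 100% = basal control without agonist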
# Target sequence (O43603 whole entry, looked up): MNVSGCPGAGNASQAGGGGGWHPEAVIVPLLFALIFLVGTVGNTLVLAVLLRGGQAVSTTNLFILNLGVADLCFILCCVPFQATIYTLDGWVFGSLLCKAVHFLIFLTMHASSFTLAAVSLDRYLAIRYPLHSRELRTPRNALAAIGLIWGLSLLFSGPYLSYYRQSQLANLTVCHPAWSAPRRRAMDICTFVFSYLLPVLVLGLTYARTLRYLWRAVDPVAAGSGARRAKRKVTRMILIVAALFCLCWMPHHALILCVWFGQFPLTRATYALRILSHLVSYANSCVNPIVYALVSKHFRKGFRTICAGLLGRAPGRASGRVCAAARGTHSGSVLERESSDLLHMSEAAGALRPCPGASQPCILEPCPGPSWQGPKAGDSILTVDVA
# GALR2 ag – activates the human galanin receptor 2; O43603; GALR2-expressing cells, agonist activation read-out; activation, % (test concentration not listed); hit rate 0.48% among 140,000; in the data active = activation above about 5%, passing the limit was not always enough;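 also: 0% = vehicle buffer wells and 100% = reference agonist at full effect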
# MRP1 act – activators of MRP-1; H69AR cells + doxorubicin, viability rescue, CellTiter-Glo; viability increase, % at 10 µM; hit rate 0.61% among 140,000;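 active = viability gain under doxorubicin at or above a set limit, the compound median plus 3 SD, cut at about 4.7% in these data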;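 also: MRP-1 overexpressing cells given doxorubicin 25 µM after compound pretreatment; 18-22 h compound pretreatment then 72 h with doxorubicin before readout; 0% = doxorubicin-only wells and 100% = vehicle-treated cells without doxorubicin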
# S1P2 agonist – agonists of human S1P2 receptor; activation, % at 4.5 µM; S1P2-expressing cell line, agonist reporter read-out; O95136; hit rate 0.46% among 97,000; in the data active = activation above about 16%;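 also: 0% = vehicle low control and 100% = maximal reference agonist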
# S1P2 antag – S1P2 (human) receptor antagonism. O95136. cell-based S1P2 antagonist assay, inhibition at 5 uM. inhibition, % at 5 µM. hit rate 0.21% among 97,000. AID 736; in the data active = inhibition above about 45%;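 also: CRE beta-lactamase reporter cells expressing human S1P2 stimulated with S1P; 0% = agonist at EC80 alone and 100% = agonist plus reference antagonist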
# * = called active by the depositor; . = not tested or not shown.
SMILES,MRP resist rev,GALR2 blocker,GALR2 ag,MRP1 act,S1P2 agonist,S1P2 antag
CCC(/C=N/NC(=O)C(N)=O)CC,.,-1,-1,0,.,.
CCOC(=O)N1CCN(C(=O)CSc2nnc(COc3ccc(Cl)cc3)o2)CC1,2,13,-2,5.8*,.,.
Cc1noc(C)c1COc1ccc(C(=O)OCC(=O)Nc2cccc(S(=O)(=O)N3CCOCC3)c2)cc1,.,3,-1,-1,.,.
CC(/C=N/NC(=O)c1nn(C)c(C)c1Br)=C\c1ccccc1,.,1,-1,7.7*,.,.
Cc1ccc(N2CCN(c3ccc(C)cc3)C2c2cccnc2)cc1,14,-16,0,1,1,-3
Cc1ccc(C)c2sc(NC(=O)c3ccc(N4CCCCC4)c([N+](=O)[O-])c3)nc12,.,-8,-2,6.7*,-5,3
COc1ccc(Cl)cc1NC(=O)CSc1nnc(COc2ccccc2)n1C,-20,0,-3,2,-8,23
Cc1cc(C)n2cc(CSc3nc4cc(Cl)ccc4o3)nc2n1,10,-3,-1,-3,17*,-11
Cc1ccc(-n2ncc3c(N4CCN(c5ccccc5)CC4)ncnc32)c(C)c1,9,8,0,-5,-4,60*
CCOC(=O)CC(=O)CSc1nc(C)cc(C)c1C#N,3,5,7.2*,-1,-5,-3
O=C(Cc1ccccc1)NC(=S)Nc1cccc(C(F)(F)F)c1,.,-14,1,-4,-2,8
COc1cc(CNC2CCCC2)cc(Cl)c1OCc1ccccc1Cl,.,-11,0,-8,-3,-5
COc1ccc2cc(S(=O)(=O)NCCCN3CCOCC3)ccc2c1,.,5,-2,-2,57*,-3
S=C(NCc1ccccn1)Nc1ccccc1Cl,.,-4,0,8.2*,.,.
CC1=NN(C(N)=S)C(=O)C1N=Nc1ccccc1C (configuration not stated),91*,14,-1,-2,-5,-2
Cc1cccc(-n2c(=O)c(C#N)cc3c(=O)n4ccccc4nc32)c1,-9,-15,24*,-2,39*,-63
COc1cc(/C=C2\SC(=S)N(CC(=O)Nc3cccnc3)C2=O)cc(OC)c1OC,.,-5,-1,0,.,.
O=[N+]([O-])c1c(NCCCO)cc(SCc2ccco2)c2nonc12,.,2,0,-2,.,.
CCCS(=O)(=O)c1nnnn1-c1cccc(OC)c1,1,84*,-1,-3,.,.
CC(OC(=O)c1snc(C(=O)NC2CCCCC2)c1N)C(=O)NC(C)(C)C (configuration not stated),-13,-5,-1,6.2*,-5,-1
CC1SC(C)C(=O)N(CC(=O)NCc2ccc(F)cc2)C1=O (configuration not stated),.,-12,0,-1,.,.
Cc1ccc(-n2c(=O)c(C#N)cc3c(=O)n4ccccc4nc32)cc1,15,-5,8.7*,1,.,.
CCOC(=O)N1CCC(Nc2c(Nc3ccc(C)c(C)c3)c(=O)c2=O)CC1,65*,0,1,-5,-9,17
OCCN(CCO)c1ncnc2c1oc1ccc(Br)cc12,-6,-15,-1,-4,20*,-52
CCCCCCNC(=O)CC(NS(=O)(=O)c1ccc(OC)cc1)C(C)C (configuration not stated),.,2,-2,-1,.,.
SMILES,MRP resist rev,GALR2 blocker,GALR2 ag,MRP1 act,S1P2 agonist,S1P2 antag
Cc1ccc(SCC(=O)NC(=O)Nc2ccc3c(c2)OCCO3)c(C)c1,.,-2,-1,-1,.,.
Oc1c(C=C2N=c3ccccc3=N2)sc(=S)n1C1CCCC1,.,-4,-1,-4,.,.
CCOC(=O)c1sc(NC(=O)CSc2n[nH]c(-c3ccc(Cl)cc3Cl)n2)c(C#N)c1C,-3,-5,-1,0,-8,6
COC(=O)c1ccc(OC)c(CSc2nnc(COc3ccc(Cl)cc3)o2)c1,10,-11,-2,6.9*,-1,-11
O=C(CSc1nncn1-c1ccccc1)NCc1cccs1,18,-11,12*,0,-3,-2
Cc1noc(C)c1COC(=O)Cc1ccc(Cl)c(Cl)c1,18,-1,-2,1,-3,17
COc1cccc(-n2c(CN3CCN(c4ccccc4)CC3)nc3ccc([N+](=O)[O-])cc3c2=O)c1,.,-4,0,-3,.,.
CNS(=O)(=O)c1ccc(NC(=O)c2ccccn2)cc1,.,9,-1,1,.,.
CCOc1ccc(Br)cc1S(=O)(=O)Nc1ccc(NC(=O)c2ccccc2F)cc1,.,7,1,-2,.,.
CCn1nnc(NC(=O)c2ccc(-c3ccc(Cl)cc3)o2)n1,11,4,0,-2,-8,-11
O=C(Cn1c(=O)c2c(ncn2Cc2ccccc2)n(Cc2ccccc2)c1=O)N1CCc2ccccc21,16,-6,-1,5.3*,-2,6
COc1ccc(S(=O)(=O)N(CCc2ccccc2)CC(=O)NC(C)C)cc1,0,5,-1,-4,-1,-11
CC1(C)O[C@@H]2C[C@H]3[C@@H]4C[C@H](F)C5=CC(=O)CC[C@]5(C)[C@H]4[C@@H](O)C[C@]3(C)[C@]2(C(=O)CO)O1,-4,-1,2,5.2*,.,.
S=C(NCc1ccccn1)Nc1cccc(Cl)c1,.,15,-2,-1,-4,22
CCN(CC)CCN(Cc1cc2cc(C)cc(C)c2[nH]c1=O)C(=S)NCc1ccco1,.,-3,-1,23*,.,.
CCCC(=O)N=C1SC2CS(=O)(=O)CC2N1c1ccc(-c2nc3ccc(C)cc3s2)cc1 (configuration not stated),.,0,0,-4,.,.
CCOC(=O)C1=C(O)/C(=C/c2ccc(OCC(=O)O)c(OC)c2)SC1=Nc1ccc(OCC)cc1,.,9,0,-1,.,.
CC(C)(C)Nc1nc(N2CCCC2)nc(N2CCCC2)n1,-10,4,-1,-6,-7,47*
O=C(NCCc1ccc2c(c1)OCCO2)c1cc(F)cc(F)c1,.,3,-1,4.7*,.,.
O=C(Cc1cccs1)Nc1nnc(SCc2ccc(C(F)(F)F)cc2)s1,.,4,0,0,.,.
CC1CCC(NC(=O)Cn2c3c(c(-c4ccccc4Cl)cc2=O)CCC3)CC1 (configuration not stated),-1,0,-1,8.2*,-3,18
Cc1c(C(=O)OC2CCC(C)CC2)[nH]c2c1C(=O)CCC2 (configuration not stated),25,8,-1,5.2*,-9,-10
COc1ccc(C2C3=C(CCCC3=O)Nc3nc(-c4cc(OC)c(OC)c(OC)c4)nn32)cc1OC (configuration not stated),5,0,0,-2,6,-8
CCCCOc1ccc(C(=O)Oc2ccc(C)nc2)cc1,6,-11,-2,5.5*,-3,-16
CCOC(=O)C1=C(C)N=c2s/c(=C\c3ccc(OC(C)=O)c(OCC)c3)c(=O)n2C1/C=C/c1ccccc1 (configuration not stated),.,3,-2,-2,-3,-23
